About 13,000 (27%) of roughly 48,000 compounds showed an effect of 50% or more. This is one part of the list.

This assay relates to Wolbachia pipientis. As to the kind of experiment: Anti-Wolbachia Cell-Based Screen. It counts as functional. Details: scale not given: in the data most compounds retested in dose-response had high values. Conditions: 5 µM.
On to `COc1ccc(CN(CC2CCCO2)c2nc3c(s2)c(C)nn3C)cc1` (stereo not drawn), for which the “Percent Effect” value is -25.43%. With `CN(Cc1cnn(C)c1)Cc1nc(Cc2cccc(Cl)c2)no1`, the “Percent Effect” value came out at 5.655%. Regarding `CC(O)CC(C)(C)CNC(=O)NCc1cccc(-n2cncn2)c1` (stereo not drawn), the “Percent Effect” value is reported as -1.907%. With `Cc1nonc1CN1CC[C@@](O)(C2CCOCC2)[C@H](C)C1` the figure was -5.747%; with `COc1cccc(-c2cc(CN)ccc2F)c1F`, -9.579%. For `CCOc1ccccc1N(C)C(=O)c1ccc(Cl)cn1`, the “Percent Effect” value turned out to be -0.6778%. Take `CCCc1nc(N(C)Cc2cnc(NC)nc2)c2cnn(C)c2n1`: the “Percent Effect” value is listed as 3.632%.

Turning to `COc1ccc(C)cc1NC(=O)CNc1ccn(CC(N)=O)n1`, the “Percent Effect” value amounted to -13.27%. To `COCCN1CCC(NC(=O)C(C)C)CC1` belongs -12.29%.

Take `CC(Cc1ccco1)NC(=O)Nc1cnn(CC(N)=O)c1` (stereo not drawn): the “Percent Effect” value stood at 6.71%. To `Cc1scc(C(=O)N2CCC3(CCCN(C)C3=O)C2)c1-c1ccccc1` (stereo not drawn) belongs -11%. As for `Cc1cc(C)n(CC(=O)N2CCC(c3nc(C)no3)CC2)n1`, the “Percent Effect” value is on record as -3.198%.

On to `CN1CC[C@H](N(Cc2ccccc2)Cc2ccccc2)C[C@H](O)C1`, for which the “Percent Effect” value is listed as 97.14%. `O=C(Nc1ccccc1-c1cccs1)N1CCN(CC(F)F)CC1`: the “Percent Effect” value is listed as -15.51%. With `CNC(=O)c1cc(-n2ccnc2-c2cnc(N(C)C)nc2)ccc1OC` the figure was -13%.

As to `NC(=O)C1CN(C(=O)Nc2ccc(SC(F)(F)F)cc2)CCO1` (stereo not drawn), the “Percent Effect” value is listed as 111.1%. To `NS(=O)(=O)c1cnc(NCC2(c3cccc(F)c3)CCOCC2)s1` belongs -14.69%; to `CC1CCCCN1CCNC(=O)c1ccccc1N1CCOCC1` (stereo not drawn), 19.03%. With `CSCCC1c2nc[nH]c2CCN1Cc1cncn1C` (stereo not drawn) the figure was -0.6967%; with `Cc1cc(C(=O)N2CCCC3(CNC(=O)O3)C2)c2c(C)nn(C)c2n1` (stereo not drawn), 2.308%. With `Cc1ccnc(OC[C@@]23CCO[C@@H]2CCN(c2ncccn2)C3)n1.O=C(O)C(F)(F)F` the figure was -11.59%; with `CCOCc1nc(N2CCOCC2)sc1C(=O)NCc1ccco1`, 132.8%.

`O=C(NCCc1ccncc1)[C@@H]1CC[C@@H]2[C@@H](CCN2Cc2ccco2)O1.O=C(O)C(F)(F)F.O=C(O)C(F)(F)F`: the “Percent Effect” value turned out to be -6.425%.

With `O=C(c1sccc1C1CC1)N1CCCN(Cc2cscn2)CC1`, the “Percent Effect” value amounted to 113.8%. To `O=C(c1cc(CC2(NCc3ccccc3)COC2)no1)N1CCCCC1` belongs 5.452%; to `CC(C)n1ccnc1CN1CCOC(C)(C(=O)N2CCOCC2)C1` (stereo not drawn), 127.3%; to `CCS(=O)(=O)N1CCOC2(CCCN(c3ncc(F)cn3)C2)C1` (stereo not drawn), -5.745%.

`OC(CNCCn1cccn1)COc1cccc(C(F)(F)F)c1` (stereo not drawn): the “Percent Effect” value is given as 6.446%. On to `CN(C)CCN(Cc1ccsc1)C(=O)C1=NNC(=O)CC1`, for which the “Percent Effect” value was -24.72%. Turning to `Cc1ccc(O)c(C(=O)N2CCOCC2c2c(C)nn(C)c2C)c1` (stereo not drawn), the “Percent Effect” value is 110.1%. To `COc1ccccc1Oc1ncccc1CNC(=O)[C@@H](N)[C@@H](C)O` belongs -22.34%; to `CCN(CC)C(=O)C1(NCc2nc(C)c(C)o2)CCCCC1`, -3.366%. With `Cn1cc(C(O)CNC(=O)c2ccc(F)cc2Cl)cn1` (stereo not drawn) the figure was 121.3%; with `CCn1cc2c(n1)CN(Cc1cnn(C)c1)CC2COCC1CC1.O=C(O)C(F)(F)F` (stereo not drawn), 12.58%; with `COc1ccc2c(C)c(C(=O)NCCCc3csc(N)n3)oc2c1`, -14.38%. With `CC1CCN(CC2CCCN(C(=O)Nc3ccccn3)C2)CC1` (stereo not drawn) the figure was -7.919%; with `CCc1nc(C2CCCN(C(=O)NC3CC3)C2)no1` (stereo not drawn), 109.2%.

`Cn1cc(-c2ncc3c(c2C(=O)O)CCN(Cc2ccccn2)C3)cn1.O=C(O)C(F)(F)F.O=C(O)C(F)(F)F`: the “Percent Effect” value is given as 106.1%. Turning to `O=C(c1cccnc1O)N1CCOC(Cc2cccc(C(F)(F)F)c2)C1` (stereo not drawn), the “Percent Effect” value is 16.06%. With `CC(C)(C)c1noc(CN2CCCN(Cc3cccs3)CC2)n1` the figure was 1.032%; with `CN(C)[C@@H]1CN(Cc2ccccn2)C[C@H]1c1cn(C)c2ccccc12.Cl`, 130.6%. With `CCn1nc(C)c(CCNC(=O)C2CCCN(C(=O)N(C)C)C2)c1C` (stereo not drawn) the figure was -3.526%; with `COc1cc(C)c(C(C)NC(=O)c2cccnc2N(C)C)cc1OC` (stereo not drawn), 0.4558%; with `Cc1cc(C)cc(OCCC(=O)N2CCCC(n3cncn3)C2)c1` (stereo not drawn), -4.983%. To `Cc1cc2c(c(-c3cncc(C(=O)N4CCCC4)n3)c1)OC(CN)C2` (stereo not drawn) belongs 3.308%; to `O=C(c1ccc2c(c1)OCO2)N1C[C@H](OCC2CC2)[C@H]2COC[C@H]21`, -18.04%; to `C=Cn1cc(CN2CCN(CC3(c4ccccc4)CC3)CC2)c(C)n1`, 101.3%.

Turning to `Cn1cc(S(=O)(=O)N2CCN(S(=O)(=O)c3ccc(Br)s3)CC2)cn1`, the “Percent Effect” value is 96.55%. Take `CC(Sc1nnc(C2CC2)n1CC(N)=O)c1ccc(F)cc1F` (stereo not drawn): the “Percent Effect” value was -10.03%. For the compound `CCSCCC(=O)Nc1ncn(CC(=O)NCc2ccccc2)n1`, the “Percent Effect” value is on record as 1.311%. With `CC(C)c1ncc(CN2C[C@@H](CN3CCCN(C)CC3)[C@@H](CO)C2)cn1` the figure was -6.838%; with `COCCC(=O)NCCCOC1CCCc2ccccc21` (stereo not drawn), 3.193%. Turning to `CC(NC(=O)NCC1(c2ccc(Cl)cc2)CC1)c1nncn1C` (stereo not drawn), the “Percent Effect” value was 123.5%. `Cc1nn(C)c2nc(N(CCOc3ccccc3)CC3CCCO3)sc12` (stereo not drawn): the “Percent Effect” value was found to be -19.55%. With `NC(=O)CCNC(=O)NCC1(c2ccccc2Cl)CCC1` the figure was -8.555%; with `COCc1ncn2c1CN(S(=O)(=O)c1cccc(F)c1)CC2`, -3.986%. To `COc1ccc(CN(C(=O)CCC(C)C)c2cnn(C)c2)c(OC)c1` belongs -10.12%; to `CCN(Cc1ccoc1)C(=O)c1cc2c(c(S(N)(=O)=O)c1)CCC2`, -33.33%.

Consider `CC(C#N)CNC(=O)Nc1ccc(-c2ccc[nH]2)cc1` (stereo not drawn), for which the “Percent Effect” value is -13.54%.

As to `CCNC(=O)[C@@H]1C[C@@H](n2cc(CC3CCCCC3)nn2)CN1`, the “Percent Effect” value was found to be 1.299%. To `CC(c1nc(C2CC2)no1)N1CCN(CC(=O)N2CCOCC2)CC1` (stereo not drawn) belongs 99.5%. To `Cc1nc(CN2CCC(CNC(=O)Nc3ccccn3)CC2)oc1C` belongs 15.98%; to `CCc1c(C)[nH]c(C(C)(C)N)nc1=O.Cl`, 24.57%; to `O=C1CCCN1CCC1CCCCN1C(=O)c1ccc(SCCO)cc1` (stereo not drawn), 10.34%. To `Cn1c(=O)c2sccc2n(CC(=O)Nc2cccc(Cl)c2)c1=O` belongs 134.9%; to `CC(C)Oc1ccc(Cl)c(C(=O)N2CCN(CCO)CC2)n1`, 76.59%; to `O=C(Cc1ccc(O)cc1)N1CCCC(O)(CN2CCOCC2)CC1` (stereo not drawn), 136.3%. For the compound `O=C(CO[C@@H]1CC[C@H]2[C@H]1OCCN2CC1CCOCC1)N1CCCC1.O=C(O)C(F)(F)F`, the “Percent Effect” value is -8.196%.

Values taken from ChEMBL document CHEMBL3988442, “University of Dundee, Small-Polar-MMV Screening Library” (2021).
